Compound activity: PubChem, National Center for Advancing Translational Sciences (NCATS)
Shown is part of a subset that was picked to be rich in hits.
Pf Dd2 inh = qHTS Primary assay for Inhibitors of Plasmodium falciparum Dd2 growth in vitro | P. falciparum Dd2 growth, SYBR Green, 72 h | Potency, µM (doses to about 28.9 µM), without a hit: at the highest dose activity, negative = inhibition, actives largely listed as inhibitors | 120,000 compounds, 4.3% hits | AID 1347417, 2020; active means well fitted inhibition curve with a large enough effect;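 further: plate controls were DMSO vehicle for no effect and reference drug for full effect; nearly all actives have a fitted effect of over 65% in size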
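Readout: SYBR Green fluorescence, 485 nm excitation, 535 nm emission, after ~16 h lysis at 37C. Before that, Dd2-infected red cells (2.5% hematocrit) grew 72 h with compound, 29 uM top final concentration.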
* marks the source's active call; other numbers are inactive results; i = inactive; [ ] = dose if it differs, or a comment. Potency means the concentration at half of the fitted maximal effect.

SMILES | Pf Dd2 inh
COc1ccc(OC)c(CN2CCCn3nc(C)c(-c4cnccc4C)c32)c1 | i
O=C(NC1CCCCCCC1)C1CCCN(C2CCN(Cc3ccncc3)CC2)C1 (stereo not drawn) | 12.6µM*
O=C(Cn1nc2c(cc1=O)CCCC2)N[C@@H](Cc1ccccc1)C(=O)O | -6.2%
O=C1NCc2ccccc2CC12CCCN(Cc1c(F)cccc1Cl)C2 (stereo not drawn) | -19.9%
Cc1cccc(C(=O)N2CCc3cc(CNC(=O)CSc4ccccc4)ccc32)c1 | i
CC(=O)c1ccc(N2C(=O)N(CC(=O)c3ccc(C)cc3)c3ccccc3S2(=O)=O)cc1 | -21.5%
O=C1CCSc2ccc(S(=O)(=O)Nc3cccc(C(F)(F)F)c3)cc2N1 | 35.4%
CCN1CC2(CCC1=O)CCN(C(=O)[C@@](C)(N)Cc1ccccc1)CC2 | 2.1%
O=C1CC(c2ccccc2)N(Cc2ccncc2)CCCN(C(=O)c2ccsc2)CCN1 (stereo not drawn) | 5.62µM*
COC(=O)c1cc(NC(=O)c2cc3sccc3n2Cc2ccc(Cl)cc2)cc(C(=O)OC)c1 | 11.2µM*
CC(C)(C)CCN1CCCC(COc2ccccc2C(=O)N2CCCC2)C1 (stereo not drawn) | i
CCOc1ccc(C(=O)N2CCC(Cc3nc(-c4cnccn4)no3)CC2)cc1OCC | -13.5%
COc1ccc(CCc2nc3nccc(-c4cc(OC)c(OC)c(OC)c4)n3n2)cc1 | -13.8%
CO[C@H]1[C@H](NC(=O)Cn2nc(C)c(C)c2C)c2ccccc2C12CCNCC2 | 2.6%
O=C(c1ccccc1)N1CCC2(C1)C(=NC1CCCC1)NC(=O)N2c1cc(F)cc(F)c1 (stereo not drawn) | -4.4%
Cc1noc(C)c1-c1cc2cc(CO)oc2c(NCC2CCOCC2)n1 | i
CCC(=O)Nc1ccc(-c2nnc3n2CCCC3)cc1 | 21.0%
Cc1ccc(Cl)cc1N1CCN(C(=O)Cn2cnc3onc(-c4ccc(F)cc4)c3c2=O)CC1 | 13.5%[5.79 µM]
O=C(N[C@@H]1CN(Cc2ccccc2)C[C@H]1CO)c1ccnnc1 | 8.6%
O=C(c1ccccc1F)N1CCCC(c2nn[nH]n2)C1 (stereo not drawn) | -14.0%
Cc1cccc(C(=O)N2CCC(N3C(=O)C4(CCCCC4)C3c3ccncc3)CC2)c1 (stereo not drawn) | 6.31µM*
COc1ccc(-n2nc(C3CCCN(Cc4cccc5ccccc45)C3)[nH]c2=O)cc1 (stereo not drawn) | -18.3%
O=C(NCCc1ccccc1)c1ccc(CSc2nc3ccncc3n2Cc2ccccc2)cc1 | 8.91µM*
O=C1NC(=NC2CCCC2)C2(CCCN([S+](=O)([O-])c3ccccc3)C2)N1c1cc(F)cc(F)c1 (stereo not drawn) | -20.1%
CN(C)C(=O)c1csc(N2CCN(c3cccc(Cl)c3)CC2)n1 | 29.9%
SMILES | Pf Dd2 inh
COc1ccc(C(C(=O)O)N2CCN(c3ccc(F)cc3)CC2)c(OC)n1 (stereo not drawn) | 8.2%
CCOC(=O)c1c(C)[nH]c(C)c1S(=O)(=O)N1CCCC(C(=O)NCc2ccc(C)cc2)C1 (stereo not drawn) | i
Cc1c(-c2ccccc2)n(-c2ccccc2O)c2nc3c(c(=O)n(C)c(=O)n3C)n12 | 3.16µM*
CC(C)NC(=O)N(C1CC1)C1CCOC2(CCN(C(=O)Cc3ccccc3)CC2)C1 (stereo not drawn) | i
O=C(N[C@@H]1CCOC[C@H]1O)c1cnn2cc(CCO)cnc12 | -10.0%
Cn1c(C(=O)N2CCc3c(n(Cc4cccnc4)n(-c4ccccc4)c3=O)C2)cc2ccccc21 | -24.9%
COc1ccc(CN2CCC3(Cc4ccccc4NC3=O)C2)cc1 (stereo not drawn) | 10µM*
O=C(NCc1ccncc1)c1cc(C2CC2)nc2c1c(C1CCCN1)nn2-c1ccccc1 (stereo not drawn) | 8.91µM*
O=C(c1cccs1)N1CCCN(C(=O)C2CC2)c2ccccc21 | -2.1%
CCn1c(CN2CCC(C)CC2)nc2cc(NC(=O)c3ccc([N+](=O)[O-])cc3)ccc21 | -27.8%
Cn1nnnc1C1CCCN(C(=O)NC2CCCCC2)C1 (stereo not drawn) | -6.5%
Cn1nc(C2CCCN2)c2c(C(=O)NCC(F)(F)F)cc(C3CC3)nc21 (stereo not drawn) | -13.8%
C[C@H](C(=O)N(C)CCC#N)C1CC[C@@]2(C)Cc3sc(NC(=O)C4CC4)nc3[C@@H](C)[C@@H]2[C@H]1O (stereo partly drawn) | -2.7%
CC1CCC(NC(=O)CN2C(=O)NC3(CCC(C)CC3)C2=O)CC1 (stereo not drawn) | -8.0%
CN1CC(=O)N(C2CCCNCC2)Cc2c1ncnc2N1CCNC(=O)C1 (stereo not drawn) | 11.6%
O=C(c1ccc2c(c1)N(Cc1cccc(F)c1)C(=O)c1ccccc1S2)N1CCCC1 | i
CN1CCN(C(=O)C2(N(C)CCc3ccccc3)Cc3ccccc3C2)CC1 | 1µM*
CC(C)CNC(=O)Cc1ccc(N(Cc2cccc(F)c2)C(=O)c2ccco2)cc1 | -25.1%
CCN(Cc1c(F)cccc1Cl)C(=O)CCc1c(C)nn(C)c1C | -16.9%
CCN1c2cc(C(=O)NCc3ccc(F)cc3Cl)ccc2C(=O)N2CCCCC21 (stereo not drawn) | i
COc1cc2c(cc1OC)C(COc1ccccc1OC)N(C(=O)COc1ccc(Cl)cc1)CC2 (stereo not drawn) | 8.91µM*
